Results taken from the supplement of paper PMC10849652.
The full data set covers some 7,900 targets. This sample favours those with a hit. About 0.6% of all pairs of compound and target were hits. Values without a mark were called inactive.

Assays:
Test in all cases: log2 fold change, soluble protein after heating vs DMSO (PISA); higher = thermal stabilisation; K562 cells, 10 uM, 30 min; active = over 0.2 and 3.5 SD of the protein, either way, in both replicates (recomputed)
[1] = compound: CC1=C(C=C(C=C1)NC(=O)C2=CC(=CC=C2)C(C)(C)C#N)NC3=CC4=C(C=C3)N=CN(C4=O)C
Outline: (§1)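 K562 cells at 2×10^6 cells/mL were treated with 10 μM compound for 30 min. Aliquots were heated for 3 min across 48°C-58°C, pooled, and extracted in PBS with 0.5% NP-40 at 4°C; soluble protein was the supernatant after 21,000xg for 90 min. Soluble protein was quantified by TMTpro 16plex LC-MS/MS with channel sums equalised, and reported as log2 fold change in thermal stability against DMSO controls, with values from duplicates.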

[2] = compound: CC1=C(C=C(C=C1)NC(=O)C2=CC(=CC=C2)N(C)C)NC(=O)C3=CC=C(C=C3)O
Outline: as §1

[3] = compound: CC1=CC=C(C=C1)SC2=C3C=C(SC3=CN=C2)C(=O)N
Outline: as §1

[4] = compound: CC1=NC(=CC=C1)C2=C(N=C(N2)C(C)(C)C)C3=CC4=NC=CN=C4C=C3
Outline: as §1

Nexturastat A = compound: CCCCN(Cc1ccc(C(=O)NO)cc1)C(=O)Nc1ccccc1 [Nexturastat A]
Outline: as §1

vemurafenib = compound: CCCS(=O)(=O)Nc1ccc(F)c(C(=O)c2c[nH]c3ncc(-c4ccc(Cl)cc4)cc23)c1F [vemurafenib]
Outline: as §1

[5] = compound: CCCS(=O)(=O)Nc1ccc(F)c(C(=O)c2c[nH]c3ncc(Cl)cc23)c1F
Outline: as §1

[6] = compound: CCCc1cc(C)[nH]c(=O)c1CNC(=O)c1cc(-c2ccnc(N3CCN(C)CC3)c2)cc2c1cnn2C(C)C
Outline: as §1

givinostat = compound: CCN(CC)Cc1ccc2cc(COC(=O)Nc3ccc(C(=O)NO)cc3)ccc2c1 [givinostat]
Outline: as §1

barasertib = compound: CCN(CCCOc1ccc2c(Nc3cc(CC(=O)Nc4cccc(F)c4)[nH]n3)ncnc2c1)CCOP(=O)(O)O [barasertib]
Outline: as §1

[7] = compound: CC[C@@H]1C(=O)N(C)c2cnc(Nc3ccc(C(=O)NC4CCN(C)CC4)cc3OC)nc2N1C1CCCC1
Outline: as §1

volasertib = compound: CC[C@@H]1C(=O)N(C)c2cnc(Nc3ccc(C(=O)N[C@H]4CC[C@H](N5CCN(CC6CC6)CC5)CC4)cc3OC)nc2N1C(C)C [volasertib]
Outline: as §1

[8] = compound: CC[C@H](C)N1C=C(C2=C(C=C(C=C21)C3=CN=C(C=C3)N4CCNCC4)C(=O)NCC5=C(C=C(NC5=O)C)C)C
Outline: as §1

epoxomicin = compound: CC[C@H](C)[C@@H](C(=O)N[C@@H]([C@@H](C)O)C(=O)N[C@@H](CC(C)C)C(=O)[C@]1(CO1)C)NC(=O)[C@H]([C@@H](C)CC)N(C)C(=O)C [epoxomicin]
Outline: as §1

[9] = compound: CCn1c(C(=O)N(C2CC2)C2CC2)cc2c3c(ncn3C)c(Nc3cc(C)n(C)n3)nc21
Outline: as §1

[10] = compound: CCn1cc(-c2ccnc3[nH]c(-c4cccc(CN(C)C)c4)cc23)c(-c2ccc(NC(=O)N(C)C)cc2)n1
Outline: as §1

[11] = compound: CN(C)CC(=O)Nc1ccc2[nH]c(=O)c3ccccc3c2c1
Outline: as §1

rosiglitazone = compound: CN(CCOC1=CC=C(C=C1)C[C@H]2C(=O)NC(=O)S2)C3=CC=CC=N3 (racemic) [rosiglitazone]
Outline: as §1

[12] = compound: CN1C2=C(C3=C1C(=O)N(N=C3)CC4=CC(=CC=C4)N)SC(=C2)S(=O)C
Outline: as §1

[13] = compound: CN1CCC(CNc2ccc3ncc(-c4cccc(OC(F)(F)F)c4)n3n2)CC1
Outline: as §1

Chain of UniProt Q9H0R6 (Q9H0R6 whole entry, looked up): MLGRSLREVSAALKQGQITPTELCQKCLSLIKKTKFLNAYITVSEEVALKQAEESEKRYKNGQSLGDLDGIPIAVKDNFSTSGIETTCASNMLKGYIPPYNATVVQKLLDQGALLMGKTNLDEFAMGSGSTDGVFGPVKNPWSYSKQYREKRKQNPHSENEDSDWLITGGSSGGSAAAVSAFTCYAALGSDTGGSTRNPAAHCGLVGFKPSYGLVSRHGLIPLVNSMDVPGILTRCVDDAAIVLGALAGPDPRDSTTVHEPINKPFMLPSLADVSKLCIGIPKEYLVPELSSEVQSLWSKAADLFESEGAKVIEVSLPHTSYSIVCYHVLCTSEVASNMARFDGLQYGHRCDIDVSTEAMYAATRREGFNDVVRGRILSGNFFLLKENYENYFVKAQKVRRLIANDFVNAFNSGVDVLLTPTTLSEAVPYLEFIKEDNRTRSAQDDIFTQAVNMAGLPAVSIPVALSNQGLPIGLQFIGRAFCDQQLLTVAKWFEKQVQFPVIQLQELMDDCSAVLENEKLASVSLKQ
Chain of UniProt Q8NAV1 (Q8NAV1 whole entry, looked up): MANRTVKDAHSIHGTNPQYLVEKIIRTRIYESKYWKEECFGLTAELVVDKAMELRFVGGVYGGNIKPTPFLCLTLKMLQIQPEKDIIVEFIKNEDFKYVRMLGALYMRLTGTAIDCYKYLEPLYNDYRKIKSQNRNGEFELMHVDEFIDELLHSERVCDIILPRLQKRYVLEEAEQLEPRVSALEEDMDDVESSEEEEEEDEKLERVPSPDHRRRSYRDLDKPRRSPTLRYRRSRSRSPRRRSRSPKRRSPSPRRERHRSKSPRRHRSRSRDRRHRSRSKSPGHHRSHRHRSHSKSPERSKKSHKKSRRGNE
Chain of UniProt O00625 (O00625 whole entry, looked up): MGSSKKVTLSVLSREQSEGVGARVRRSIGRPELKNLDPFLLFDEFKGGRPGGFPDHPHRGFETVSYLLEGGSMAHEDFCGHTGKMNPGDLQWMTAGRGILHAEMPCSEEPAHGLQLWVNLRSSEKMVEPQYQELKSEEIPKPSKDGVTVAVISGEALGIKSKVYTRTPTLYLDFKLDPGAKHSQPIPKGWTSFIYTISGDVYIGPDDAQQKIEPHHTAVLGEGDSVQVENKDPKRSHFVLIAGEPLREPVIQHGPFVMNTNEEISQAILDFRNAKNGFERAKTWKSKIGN
Chain of UniProt O15355 (O15355 whole entry, looked up): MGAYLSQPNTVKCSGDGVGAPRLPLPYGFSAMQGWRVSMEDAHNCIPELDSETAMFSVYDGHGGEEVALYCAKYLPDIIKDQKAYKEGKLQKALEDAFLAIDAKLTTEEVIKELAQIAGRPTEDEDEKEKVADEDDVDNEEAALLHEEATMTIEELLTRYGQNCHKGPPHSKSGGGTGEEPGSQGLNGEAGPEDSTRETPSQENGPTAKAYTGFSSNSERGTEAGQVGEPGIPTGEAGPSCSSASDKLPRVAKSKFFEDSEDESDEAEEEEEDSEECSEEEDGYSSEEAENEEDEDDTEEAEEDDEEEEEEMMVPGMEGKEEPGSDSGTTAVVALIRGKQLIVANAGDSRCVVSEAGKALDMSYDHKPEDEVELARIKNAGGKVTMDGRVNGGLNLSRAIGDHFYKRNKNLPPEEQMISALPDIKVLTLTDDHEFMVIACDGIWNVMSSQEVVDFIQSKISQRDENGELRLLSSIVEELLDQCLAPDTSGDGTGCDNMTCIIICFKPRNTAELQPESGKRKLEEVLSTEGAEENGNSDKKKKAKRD
Chain of UniProt Q7RTV0 (Q7RTV0 whole entry, looked up): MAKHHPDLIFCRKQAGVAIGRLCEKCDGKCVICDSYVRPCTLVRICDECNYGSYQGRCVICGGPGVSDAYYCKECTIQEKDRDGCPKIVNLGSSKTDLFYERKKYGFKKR
Chain of UniProt P35227 (P35227 whole entry, looked up): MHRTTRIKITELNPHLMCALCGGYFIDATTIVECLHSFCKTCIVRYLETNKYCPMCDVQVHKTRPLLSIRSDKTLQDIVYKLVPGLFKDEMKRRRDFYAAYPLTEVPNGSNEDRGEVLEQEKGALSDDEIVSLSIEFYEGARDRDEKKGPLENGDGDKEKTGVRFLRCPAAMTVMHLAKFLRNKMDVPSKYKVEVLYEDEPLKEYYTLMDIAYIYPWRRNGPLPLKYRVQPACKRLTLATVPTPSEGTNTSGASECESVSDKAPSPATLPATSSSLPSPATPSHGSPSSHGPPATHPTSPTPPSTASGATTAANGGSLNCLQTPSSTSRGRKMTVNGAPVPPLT
Chain of UniProt Q15054 (Q15054 whole entry, looked up): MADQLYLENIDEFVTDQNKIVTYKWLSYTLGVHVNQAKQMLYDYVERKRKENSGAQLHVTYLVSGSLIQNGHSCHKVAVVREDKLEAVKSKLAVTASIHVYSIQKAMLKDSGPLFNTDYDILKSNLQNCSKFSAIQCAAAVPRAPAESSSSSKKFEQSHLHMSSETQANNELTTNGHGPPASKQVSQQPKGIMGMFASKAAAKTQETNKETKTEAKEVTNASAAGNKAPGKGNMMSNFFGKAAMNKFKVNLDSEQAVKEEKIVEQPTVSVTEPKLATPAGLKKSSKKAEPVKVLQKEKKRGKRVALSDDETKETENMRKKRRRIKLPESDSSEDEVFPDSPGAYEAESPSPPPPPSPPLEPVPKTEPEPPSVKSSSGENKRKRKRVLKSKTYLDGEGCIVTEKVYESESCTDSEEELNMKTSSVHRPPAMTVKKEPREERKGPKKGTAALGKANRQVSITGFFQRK
Chain of UniProt P49643 (P49643 whole entry, looked up): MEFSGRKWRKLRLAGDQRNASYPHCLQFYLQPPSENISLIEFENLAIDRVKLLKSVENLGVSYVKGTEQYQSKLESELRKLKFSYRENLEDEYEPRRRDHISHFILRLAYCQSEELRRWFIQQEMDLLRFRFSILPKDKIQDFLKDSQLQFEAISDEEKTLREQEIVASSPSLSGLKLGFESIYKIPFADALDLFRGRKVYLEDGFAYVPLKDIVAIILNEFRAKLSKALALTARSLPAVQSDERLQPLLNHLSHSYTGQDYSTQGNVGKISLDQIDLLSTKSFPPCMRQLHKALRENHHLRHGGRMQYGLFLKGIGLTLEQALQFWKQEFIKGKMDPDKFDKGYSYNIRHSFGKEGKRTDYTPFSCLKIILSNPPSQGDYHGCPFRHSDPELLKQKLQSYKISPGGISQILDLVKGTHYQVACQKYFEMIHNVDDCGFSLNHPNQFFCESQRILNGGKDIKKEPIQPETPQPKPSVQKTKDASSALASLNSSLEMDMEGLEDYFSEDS
Chain of UniProt P50897 (P50897 whole entry, looked up): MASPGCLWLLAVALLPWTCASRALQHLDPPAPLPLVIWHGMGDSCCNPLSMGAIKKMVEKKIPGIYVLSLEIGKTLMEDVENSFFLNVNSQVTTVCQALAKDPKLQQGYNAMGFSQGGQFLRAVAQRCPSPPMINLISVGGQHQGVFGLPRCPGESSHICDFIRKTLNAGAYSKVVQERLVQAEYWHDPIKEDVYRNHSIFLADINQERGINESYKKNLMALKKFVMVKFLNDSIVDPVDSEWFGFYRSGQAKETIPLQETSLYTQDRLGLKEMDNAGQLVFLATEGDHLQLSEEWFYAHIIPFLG
Chain of UniProt Q8IWE5 (Q8IWE5 whole entry, looked up): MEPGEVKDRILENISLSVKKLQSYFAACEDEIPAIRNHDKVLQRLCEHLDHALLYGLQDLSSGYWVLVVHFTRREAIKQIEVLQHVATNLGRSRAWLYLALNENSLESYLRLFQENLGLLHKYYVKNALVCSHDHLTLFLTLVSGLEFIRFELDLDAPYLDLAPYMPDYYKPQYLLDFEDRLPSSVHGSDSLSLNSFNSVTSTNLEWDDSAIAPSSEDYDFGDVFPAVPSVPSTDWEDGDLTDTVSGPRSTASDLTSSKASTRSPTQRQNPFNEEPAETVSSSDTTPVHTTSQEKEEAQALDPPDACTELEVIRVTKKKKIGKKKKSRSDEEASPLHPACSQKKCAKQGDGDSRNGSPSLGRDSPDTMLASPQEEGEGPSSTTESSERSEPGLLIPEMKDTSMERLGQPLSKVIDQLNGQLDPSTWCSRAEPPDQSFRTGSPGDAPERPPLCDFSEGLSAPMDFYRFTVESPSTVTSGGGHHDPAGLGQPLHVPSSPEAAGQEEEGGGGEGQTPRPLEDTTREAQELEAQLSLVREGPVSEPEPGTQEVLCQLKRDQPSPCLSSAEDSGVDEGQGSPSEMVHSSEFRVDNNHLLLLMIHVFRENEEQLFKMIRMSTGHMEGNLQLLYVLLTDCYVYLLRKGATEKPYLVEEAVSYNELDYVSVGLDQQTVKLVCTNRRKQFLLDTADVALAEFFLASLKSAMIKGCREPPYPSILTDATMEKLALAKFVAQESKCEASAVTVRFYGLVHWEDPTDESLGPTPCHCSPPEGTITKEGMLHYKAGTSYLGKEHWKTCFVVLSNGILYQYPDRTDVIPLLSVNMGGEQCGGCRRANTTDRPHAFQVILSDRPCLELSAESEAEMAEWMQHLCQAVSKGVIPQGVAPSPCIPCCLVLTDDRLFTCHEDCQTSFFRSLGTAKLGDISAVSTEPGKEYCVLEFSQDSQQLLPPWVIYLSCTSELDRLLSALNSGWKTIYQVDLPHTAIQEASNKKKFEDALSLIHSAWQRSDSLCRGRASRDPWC
Chain of UniProt O00233 (O00233 whole entry, looked up): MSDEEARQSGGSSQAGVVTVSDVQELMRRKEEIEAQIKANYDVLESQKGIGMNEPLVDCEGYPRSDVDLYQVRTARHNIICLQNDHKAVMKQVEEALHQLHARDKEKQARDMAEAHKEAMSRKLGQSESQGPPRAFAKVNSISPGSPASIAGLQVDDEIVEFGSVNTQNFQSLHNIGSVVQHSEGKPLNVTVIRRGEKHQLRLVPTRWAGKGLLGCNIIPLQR

| Target | log2 fold change [1] | log2 fold change [2] | log2 fold change [3] | log2 fold change [4] | log2 fold change (Nexturastat A) | log2 fold change (vemurafenib) | log2 fold change [5] | log2 fold change [6] | log2 fold change (givinostat) | log2 fold change (barasertib) | log2 fold change [7] | log2 fold change (volasertib) | log2 fold change [8] | log2 fold change (epoxomicin) | log2 fold change [9] | log2 fold change [10] | log2 fold change [11] | log2 fold change (rosiglitazone) | log2 fold change [12] | log2 fold change [13] |
| --- | --- | --- | --- | --- | --- | --- | --- | --- | --- | --- | --- | --- | --- | --- | --- | --- | --- | --- | --- | --- |
| POLR2I (UniProt P36954) | -0.063 | -0.011 | -0.015 | 0.001 | 0.055 | -0.086 | -0.081 | -0.057 | -0.151 | 0.085 | 0.209 | 0.232 | 0.055 | 0.007 | 0.017 | -0.208 | -0.107 | -0.107 | -0.009 | 0.202 |
| QRSL1 (UniProt Q9H0R6) | -0.001 | -0.079 | 0.018 | 0.041 | -0.09 | 0.086 | 0.061 | 0.093 | 0.033 | 0.044 | 0.044 | -0.167 | 0.069 | 0.027 | -0.003 | -0.029 | 0.023 | 0.055 | -0.053 | -0.095 |
| PDS5A (UniProt Q29RF7) | 0.093 | -0.109 | 0.012 | 0.12 | 0.057 | 0.143 | 0.294 | 0 | 0.208 | 0.275 | -0.213 | -0.447 | 0.137 | 0.29 | -0.086 | 0.012 | -0.107 | 0.246 | 0.042 | -0.203 |
| PRIM2 (UniProt P49643) | -0.028 | -0.018 | -0.019 | 0.054 | 0.017 | 0.054 | 0.03 | 0.023 | 0.085 | 0.08 | -0.119 | -0.285 (active) | 0.147 | 0.02 | -0.041 | -0.07 | 0.076 | 0.065 | 0.013 | -0.131 |
| PSMD9 (UniProt O00233) | -0.012 | 0.018 | 0.021 | 0.012 | -0.068 | -0.014 | -0.021 | -0.016 | -0.004 | 0 | -0.011 | 0.086 | 0.004 | -0.04 | -0.009 | -0.137 | -0.01 | 0.002 | -0.034 | 0.127 |
| PHF5A (UniProt Q7RTV0) | -0.019 | -0.046 | -0.023 | -0.012 | -0.017 | -0.075 | -0.064 | 0.021 | -0.075 | -0.032 | 0.013 | 0.065 | -0.061 | 0.051 | 0.014 | 0.087 | -0.063 | -0.062 | -0.017 | 0.017 |
| POLD3 (UniProt Q15054) | -0.131 | -0.055 | 0.03 | 0.007 | -0.115 | 0.082 | 0.049 | 0.065 | 0.018 | 0.006 | -0.147 | -0.101 | 0.008 | 0.126 | -0.071 | -0.037 | 0.067 | 0.513 | 0.051 | -0.118 |
| PIR (UniProt O00625) | -0.063 | 0.325 (active) | 0.002 | -0.035 | -0.053 | 0.03 | 0.122 | 0.085 | -0.146 | 0.007 | -0.041 | -0.069 | -0.028 | 0.034 | 0.097 | -0.006 | 0.031 | 0.02 | -0.06 | -0.052 |
| PISD (UniProt Q9UG56) | -0.015 | 0.002 | 0.013 | 0.085 | 0.022 | -0.068 | 0.049 | 0.009 | 0.024 | 0.026 | -0.136 | -0.117 | -0.017 | -0.002 | -0.029 | -0.076 | -0.113 | 0.027 | -0.036 | -0.192 |
| PLEKHM2 (UniProt Q8IWE5) | 0.064 | 0.035 | 0.052 | -0.011 | -0.028 | 0.075 | 0.124 | 0.038 | 0.177 | 0.076 | -0.127 | -0.177 | 0.009 | 0.037 | -0.051 | -0.175 | 0.003 | 0.034 | -0.04 | -0.357 (active) |
| PPM1G (UniProt O15355) | 0.087 | -0.04 | -0.031 | 0.048 | -0.053 | 0.112 | 0.13 | 0.067 | 0.17 | 0.052 | -0.208 | -0.381 (active) | 0.066 | 0.087 | -0.001 | -0.073 | 0.098 | 0.089 | 0.017 | -0.025 |
| PSMC4 (UniProt P43686) | 0.016 | 0.013 | -0.049 | -0.036 | 0.03 | -0.066 | -0.083 | 0.084 | -0.059 | -0.042 | 0.033 | 0.2 | -0.021 | -0.379 (active) | -0.02 | 0.086 | -0.033 | -0.021 | 0.033 | 0.06 |
| PRPF38A (UniProt Q8NAV1) | 0.005 | -0.023 | -0.058 | 0.017 | 0.019 | -0.118 | -0.089 | 0.065 | 0.005 | -0.024 | -0.029 | -0.016 | 0 | 0.048 | -0.011 | 0.031 | 0.051 | 0.031 | -0.037 | -0.081 |
| PCGF2 (UniProt P35227) | -0.043 | -0.058 | -0.056 | 0.033 | -0.01 | 0 | -0.033 | 0.056 | 0.046 | 0.113 | -0.131 | -0.089 | 0.012 | -0.005 | -0.054 | -0.02 | -0.03 | 0.028 | -0.071 | -0.282 (active) |
| PPT1 (UniProt P50897) | -0.017 | 0.009 | 0.046 | 0.013 | -0.081 | 0 | -0.003 | -0.107 | -0.022 | -0.017 | -1.41 (active) | -1.9 (active) | -0.041 | 0.014 | 0.015 | 0.01 | -0.009 | -0.008 | -0.035 | -0.925 (active) |
